High-throughput results deposited in PubChem BioAssay by National Center for Advancing Translational Sciences (NCATS).
Sampled rows, rich in hits. Any-hit rate of the full collection: about 10%.
JMJD2A Tudor inh – JMJD2A Tudor domain (human) inhibition; O75164; AlphaScreen JMJD2A-Tudor / H3K4me3 peptide binding; Potency, µM (titrated, usually from 114 µM), for inactives: at the top dose activity change, negative = inhibition, actives largely listed as inhibitors; 4.4% of 390,000 active; also: % is scaled to controls: 0 for no effect and ±100 for the full control effect; nearly all actives have a fitted effect of over 50% in size
HP1b binding inh – inhibitors of HP1-beta chromodomain binding to methylated histone tails. 0.56% of 390,000 active. P83916. Potency, µM (doses to about 114 µM), inactives show at the top dose activity change, negative = inhibition, usual class: inhibitors. AlphaScreen HP1-beta / biotin-H3K9me3 peptide binding. AID 540317; also: nearly all actives have a fitted effect of over 70% in size
Target sequence (P83916 whole entry, looked up): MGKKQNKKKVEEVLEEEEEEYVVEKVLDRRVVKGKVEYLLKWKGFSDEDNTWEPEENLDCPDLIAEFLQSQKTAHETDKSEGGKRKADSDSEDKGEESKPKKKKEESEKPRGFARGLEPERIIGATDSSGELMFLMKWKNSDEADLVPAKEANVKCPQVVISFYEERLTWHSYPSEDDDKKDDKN
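Compound inhibition of the preformed complex between 50 nM HP1-beta and 50 nM biotinylated H3K9me3 peptide was read by AlphaScreen. Buffer was PBS pH 7.4 with 0.01% Tween-20. Incubations ran 30 min at room temperature, with 10 ug/mL donor/acceptor beads.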
G9a block – G9a (human) methyltransferase inhibition | Q96KQ7 | G9a H3K9 monomethylation, AlphaScreen, 2 h | Potency, µM (series often up to 102 µM), for the others: at the top dose activity, negative = inhibition, hits mostly inhibitors | 8.8% of 350,000 active | AID 504332; also: % is scaled to controls: 0 for no effect and ±100 for the full control effect; nearly all actives have a fitted effect of over 75% in size
Target sequence (Q96KQ7 913-1193 limits assumed): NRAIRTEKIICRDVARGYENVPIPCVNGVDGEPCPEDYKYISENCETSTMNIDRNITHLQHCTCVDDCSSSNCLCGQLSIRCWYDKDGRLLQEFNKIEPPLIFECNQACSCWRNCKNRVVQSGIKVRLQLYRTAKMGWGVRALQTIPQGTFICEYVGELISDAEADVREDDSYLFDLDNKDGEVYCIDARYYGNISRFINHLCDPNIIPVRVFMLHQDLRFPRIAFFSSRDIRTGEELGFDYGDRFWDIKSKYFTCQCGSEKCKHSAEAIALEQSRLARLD
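Quantitative HTS format: methyltransferase activity on a biotin-tagged H3K9 peptide is measured by AlphaScreen, using a rabbit anti-monomethyl-H3K9 antibody with streptavidin donor and anti-IgG acceptor beads. Final levels are 20 nM enzyme, 500 nM peptide, 20 uM SAM; 2 h RT.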
BAZ2B block – BAZ2B (human) inhibition; Potency, µM (top dose mostly 114 µM), without a hit: top-dose activity change, negative = inhibition, most hits filed as inhibitors; 4.4% of 360,000 active; Q9UIF8; AlphaScreen BAZ2B-H3K14Ac peptide displacement; AID 504333; also: % is scaled to controls: 0 for no effect and ±100 for the full control effect; nearly all actives have a fitted effect of over 60% in size
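AlphaScreen luminescence quantifies BAZ2B engagement of H3K14Ac peptide; the protein and biotinylated peptide are both at 50 nM final, buffer PBS pH 7.4 with 0.01% Tween-20, all steps at room temperature.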
GLS inhibitor – glutaminase GLS (human) inhibition; O94925; GLS enzymatic activity, qHTS titration; Potency, µM (titrated, usually from 45.5 µM), for inactives: top-dose activity change, negative = inhibition, actives largely listed as inhibitors; 0.21% of 410,000 active; AID 624170; also: % is scaled to controls: 0 for no effect and ±100 for the full control effect
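hKGA; 45 mM KH2PO4 pH 8.2 + 0.02% Tween-20; cpd via pin tool; 1 mM Gln soln; GluOx/HRP/Amplex Red; RT 30 min; fluor. t0 & final.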
* = called active by the depositor; ? = inconclusive; . = no result given; ! = a repeat was not active; [ ] = remark or other dose. Calls follow the shape of the dose curve; as a rule, active = well fitted curve in the direction sought with a large enough effect; inconclusive = small, poorly fitted or top-dose-only effect, or another doubt; inactive = no such curve, though single readings can be large; an effect the other way counts as inactive or inconclusive. Potency is read from the fitted curve at half-maximal effect.

SMILES	JMJD2A Tudor inh	HP1b binding inh	G9a block	BAZ2B block	GLS inhibitor
CCOc1ccc(N2C(=O)CS/C2=C(\C(Cl)=C(Cl)Cl)[N+](=O)[O-])cc1	5µM*	-65%	32µM*	50µM*	19%
CC1(C)Oc2ccc3ccc(=O)oc3c2/C(=C/Nc2ccccc2)C1=O	?	-22%	71µM*	?	2%
c1ccc(-c2nn3c(C4CCCCC4)nnc3s2)nc1	-2%	20%	8%	7%	3%
CC(C)OC(=O)C(CC(=O)O)NCc1ccccc1 (configuration not stated)	11µM*	?	?	-36%	20%
COc1ccc(N2CCN(C(=O)c3ccc(NS(=O)(=O)c4ccccc4)cc3)CC2)cc1	-31%	?	20µM*	57%	26%
Cc1ccc(S(=O)(=O)N(C)C)cc1NC(=O)c1cc(S(=O)(=O)N2CCCCC2)ccc1N1CCOCC1	-10%	14%	?	9%	8%
CSCc1c(C(=O)Nc2ccc3c(c2)OCO3)oc2ccccc12	?	-13%	35µM*	?	12%
OC1CCN(Cc2cccc3ccccc23)CC1	79µM*	?	?	50µM*	-1%
CC1=C(C#N)C(=O)N(C2CCS(=O)(=O)C2)C(=O)/C1=C\c1ccco1 (configuration not stated)	.	.	5µM*	7.1µM*	.
COc1ccc(C=NNc2nc3c([nH]2)c(=O)n(C)c(=O)n3C)cc1	-7%	12%[57 µM]	.	.	1%
COc1ccc(CN=CC2=C(O)CNC2=O)cc1	5%	62%	13%[12.7 µM]	-24%	-4%
COc1ccccc1C(=O)Nc1ccc(-c2nnn(CC(=O)N3CCN(C(=O)c4ccco4)CC3)n2)cc1	-14%	9%	?	1%	1%
O=C1CSC(c2cccs2)N1c1ccccc1 (configuration not stated)	-8%	25%	-2%[59 µM]	10%	0%
Cc1cc(C)c(C(=O)CSc2nnc(N)s2)c(C)c1	-22%	-20%	25µM*	-7%	20%
CCC1(c2ccccc2)NC(=O)N(CC(=O)NNC(=O)c2ccc(F)cc2)C1=O (configuration not stated)	-14%	32%	6.3µM*	7%	12%
Cc1c(OC(=O)c2ccc([N+](=O)[O-])cc2)c2c(c[n+]1C)COC(C)(C)OC2	50µM*	-3%	.	?	-13%
Cc1nc(-c2ccccc2)sc1-c1ccn[nH]1	-12%	33%	-7%	-5%	15%
Nc1ccc(O)c2c(=O)cc(-c3ccccc3Cl)oc12	-20%	26%	16µM*!	-6%	7%
O=c1/c(=C\c2cccnc2)sc2nc3ccccc3n12	-4%	26%	-3%[12.7 µM]	3%	-9%
COc1ccccc1C(=O)NC(=S)N1CCc2ccccc21	?	1%	45µM*	-36%	21%
CC1=C(CC(=O)c2ccc(Cl)cc2)C(=O)c2ccccc2C1=O	32µM*	-53%	?	32µM*	-2%
CCC1CN(C(=O)N2CCC(C(=O)NCCc3ccc(OC)cc3OC)CC2)c2ccccc2O1 (configuration not stated)	-21%	33%	28%	-26%	10%
CCc1cc(=O)oc2c(C)c(O)c(CN3CCCCC3)cc12	79µM*	24%	20%	9%	27%
Cc1cccc(OCC(=O)Nc2ccc(S(=O)(=O)Nc3ccccn3)cc2)c1	-17%	32%	-26%	-21%	-2%
Cc1ccc(-c2cc(C3C4C=CCC(C)C4C(=O)N3Cc3ccccc3)ccc2F)cc1 (configuration not stated)	-12%	18%	.	.	.
COc1ccccc1Nc1nc(-c2cccc(N3C(=O)c4ccccc4C3=O)c2)cs1	-13%	17%	25µM*	-3%	-6%
Cc1ccccc1-c1cc2nc(OCC3CCCO3)n(C)c(=O)c2s1 (configuration not stated)	.	.	.	.	14%
COCc1ccc(C(=O)NC2CCCc3c2cnn3-c2ccc(C)c(C)c2)o1 (configuration not stated)	-28%	22%	-16%	-23%	0%
